In the library only some 31% were active in any assay of this set; here they are far more common.
CYP2C9 activ – human CYP2C9 activators, primary screen, biochemical, luminescence | AID 1024, 2008 | activation factor at 5 µM | recombinant CYP2C9, luciferin-H conversion; hits give high values; factor 1 = untreated enzyme, 0 = blocked | actives 1.4% (n = 96,000) | Cytochrome P450 2C9 (Homo sapiens), P11712;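 active = activation factor of 2 or more for CYP2C9 at a 5 µM dose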;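 note: 0 = sulfaphenazole-blocked wells and 1 = vehicle-only wells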
CYP2C19 act – human CYP2C19 activators, primary screen, biochemical, luminescence; Cytochrome P450 2C19 (Homo sapiens), P33261; recombinant CYP2C19, luciferin-H EGE luminescence; hits give high values; 0 = fully inhibited enzyme, 1 = untreated enzyme; activation factor at 5 µM; 96,000 tested, under 10 active; AID 1025, 2008;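 active = activation factor of at least 2 at 5 µM in the primary screen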;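 note: 0 = wells with 2.5 mM tranylcypromine and 1 = vehicle-only wells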
Target sequence (P33261 whole entry, looked up): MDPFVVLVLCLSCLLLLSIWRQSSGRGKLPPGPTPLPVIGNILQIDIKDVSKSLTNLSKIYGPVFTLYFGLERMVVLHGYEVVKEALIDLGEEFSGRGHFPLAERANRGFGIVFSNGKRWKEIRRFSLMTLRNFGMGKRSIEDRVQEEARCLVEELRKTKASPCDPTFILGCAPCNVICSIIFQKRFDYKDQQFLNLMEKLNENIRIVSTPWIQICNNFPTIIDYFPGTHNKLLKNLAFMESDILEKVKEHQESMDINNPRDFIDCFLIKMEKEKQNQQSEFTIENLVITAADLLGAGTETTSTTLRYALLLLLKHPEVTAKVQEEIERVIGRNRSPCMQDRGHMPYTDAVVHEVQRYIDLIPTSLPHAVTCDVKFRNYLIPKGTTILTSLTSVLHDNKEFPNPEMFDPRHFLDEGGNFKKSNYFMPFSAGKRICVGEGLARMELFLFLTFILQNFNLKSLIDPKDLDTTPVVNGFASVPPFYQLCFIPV
CYP2C19 inhib – blockers of cytochrome P450 2C19 activity – biochemical, luminescence, ADME assay, primary screen | P33261 | CYP2C19 Supersomes, luciferin-H EGE luminescence, 30 min | inhibition, % at 5 µM | actives 21% (n = 96,000) | AID 778, 2007;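 active = CYP2C19 inhibition above a set limit at 5 µM in the primary screen, cut at about 50% in these data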;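 note: plate controls were negative control wells for no effect and 2.5 mM tranylcypromine positive control for full effect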
CYP2C9 inh – blockers of cytochrome P450 2C9 activity – biochemical, luminescence, ADME assay, primary screen | CYP2C9 Supersomes, luciferin-H conversion | inhibition, % at 5 µM | actives 20% (n = 96,000) | P11712;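 active = blocking of liver enzyme CYP2C9 beyond about 50% at 5 µM, limit read from the data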
* hit, by the source's call.

SMILES	CYP2C9 activ	CYP2C19 act	CYP2C19 inhib	CYP2C9 inh
COc1ccc(Cn2cnc3c([N+](=O)[O-])c(C)c(C)cc32)cc1	0.4	0.5	53.2*	59.1*
NC(=O)CCNC(=O)c1ccc(Cl)cc1	1	1	1.0	-3.5
CCOC(=O)c1c(C#N)c(SCC(=O)Nc2ccc(OC)cc2)nc2c1CN(CC)CC2	0	0.5	51.8*	97.5*
CN(CCOC(=O)c1ccco1)Cc1ccccc1	0.9	0.7	25.7	7.0
COc1ccc(C(C(=O)NC2CCCCC2)N(Cc2cccs2)C(=O)Cc2c[nH]c3ccccc23)cc1 (stereo not drawn)	0.3	0.5	49.2	68.0*
Cc1nc(CC(=O)N2CCN(c3cccc(C)c3C)CC2)cs1	1.3	0.2	84.4*	-29.6
Cc1ccc(C(=O)NC2CCCCC2)cc1	1	0.9	13.8	-4.8
CN1CCOc2cc(S(=O)(=O)Nc3ccc(F)cc3)ccc21	0.4	0.1	87.0*	59.7*
CCC(C(=O)N1CCN(c2ccccn2)CC1)n1nc(C)n2c(cc3occc32)c1=O (stereo not drawn)	0.1	0.5	46.5	90.9*
COCC(C)n1c(C)cc(C(=O)CN2C(=O)NC(Cc3c[nH]c4ccccc34)C2=O)c1C (stereo not drawn)	0.5	0.6	40.7	46.1
COCCN1C=C(C(=O)OC)C(c2ccccc2C(F)(F)F)C(C(=O)OC)=C1	0.5	0.6	40.0	49.1
O=C(CC(c1ccco1)C1CCCCC1=O)c1ccco1 (stereo not drawn)	0.4	0.5	52.9*	55.4*
COc1ccc(C(=O)N2CCCC(C(=O)N3CCCCCC3)C2)cc1 (stereo not drawn)	0.9	0.6	44.1	10.5
COC(=O)c1sc(=S)sc1C(=O)OC	0.8	0.5	52.1*	23.7
Cc1cccc(NC(=O)CN(C)S(=O)(=O)c2cccc3cccnc23)c1	0.5	0.5	47.9	54.2*
CC1=C(C(=O)Nc2ccc(Cl)cc2)C(c2ccncc2)C(C#N)=C(SCC(N)=O)N1 (stereo not drawn)	0.4	0.6	36.7	64.8*
CC1Cc2ccccc2N1C(=O)CSc1nnc(-c2ccc(S(=O)(=O)N3CCCC3)cc2)o1 (stereo not drawn)	0.1	0.3	65.9*	88.1*
CC(C)CCN1CC(O)=C(c2nc3ccccc3[nH]2)C1=N	0.4	0.3	68.2*	59.6*
COc1cc2c(cc1OC)C(c1ccc3c(c1)OCO3)CC(=O)N2 (stereo not drawn)	0.7	0.5	45.3	31.8
COc1ccc(C(CC(=O)O)NC(=O)c2cccs2)cc1 (stereo not drawn)	1	1	3.6	0.1
COc1ccc(S(=O)(=O)NC2CCCCC2)cc1C	3*	0.4	60.0*	-201.6
COc1ccc(S(=O)(=O)N(CC(=O)O)c2ccc(C)cc2)cc1	0.9	1	-1.9	11.5
Cc1n[nH]c(C)c1S(=O)(=O)N1CCc2ccccc21	1	0.4	61.4*	0.6
O=S(=O)(Nc1ccc(F)cc1)c1ccc(NC(=S)Nc2ccccc2)cc1	0.1	0.4	57.3*	85.6*
CC(C)NC(=O)c1onc(CSc2ccc(C(C)C)cc2)c1C(=O)O	0.1	0.8	22.6	90.7*
SMILES	CYP2C9 activ	CYP2C19 act	CYP2C19 inhib	CYP2C9 inh
CC(C)c1nnc(NC(=O)CCC(=O)N2CCN(c3ccccn3)CC2)s1	1	1	1.0	-4.5
Brc1c(CSc2nncn2-c2ccccc2)nc2sccn12	1.1	0.8	20.8	-12.3
O=C(NC(Cc1ccccc1)C(=O)O)c1ccc(S(=O)(=O)N2CCCC2)cc1 (stereo not drawn)	0.9	1.1	-12.6	13.9
O=C1C(=O)N(CCO)C(c2cccc(F)c2)/C1=C(\O)c1ccc(Cl)cc1 (stereo not drawn)	0.9	1	3.7	9.6
Cc1cc(NC(=O)CSc2nc3ccccc3c(=O)n2CCCC(=O)NCc2ccco2)n[nH]1	0.3	0.2	84.0*	70.6*
Cc1ccc(CC2CC(=O)N(CCc3ccc4c(c3)OCO4)C2=O)cc1 (stereo not drawn)	0.9	0.9	10.4	9.9
Cn1ccnc1Sc1nc2ccccc2nc1NS(=O)(=O)c1ccccc1	0	1	-3.4	98.4*
O=C(CCN1C(=O)c2ccncc2C1=O)NCc1ccc(Cl)cc1	0.8	1	-3.1	18.6
CCOc1cccc(NC(=O)C2CC(=O)NC(=Nc3ccccc3)S2)c1 (stereo not drawn)	0.4	0.8	19.1	61.5*
CCCC(=O)N(CCc1ccc(OC)cc1)Cc1nc2ccccc2c(=O)[nH]1	0.8	0.7	30.7	20.4
CCOc1ccc2nc(NS(=O)(=O)c3ccc4c(c3)n(C)c(=O)n4C)sc2c1	0	0.6	43.8	97.6*
CCC(CC)C(=O)Nc1ccccc1NC(C)=O	0.9	1	2.3	10.1
O=C1C=C(NCc2ccncc2)CC(c2ccccc2)C1 (stereo not drawn)	0.6	0	95.7*	45.0
CCOC(=O)N1CCN(C(=O)c2ccc(NC(=O)c3ccc(C)cc3)cc2)CC1	0.3	0.5	47.9	70.4*
O=C(OCC(=O)N1CCCC1)c1cccs1	1	1	4.6	-3.5
CC(C)C(=O)Nc1cccc(C(=O)Nc2nccs2)c1	0.1	0.8	20.2	86.0*
CSc1nc2sc3c(c2c(=O)n1C1CCCCC1)CCN(C)C3	1.1	0.9	6.7	-6.4
CC(=O)N1c2ccccc2NC(=O)C1(C)C	1.1	1	1.4	-7.4
COc1ccccc1NC(=O)c1csc2c1CCCC2	2.4*	0.6	38.5	-143.6
COc1ccc(S(=O)(=O)N2CCCC2C(=O)NCc2cccs2)cc1 (stereo not drawn)	3.1*	0.3	67.6*	-210.4
Cc1cccc(C)c1NC(=O)C/C(N)=N/O	0.9	0.9	13.1	10.8
COc1cccc(-n2c(Cc3cc(=O)[nH]c(=O)[nH]3)nnc2SCC(=O)N2CCC(C)CC2)c1	1.1	1	1.3	-13.3
COc1cc(CNCCN2CCOCC2)ccc1OCc1ccc(Cl)cc1	1	0.8	20.3	3.3
O=C(c1ccccc1)N1CCCCC(Sc2nnc3ccccn23)C1=O (stereo not drawn)	1	0.9	10.9	0.4
O=C(CN1C(=O)NC2(CCc3ccccc32)C1=O)Nc1cc(C(F)(F)F)ccc1N1CCOCC1 (stereo not drawn)	0.1	0.7	34.8	89.3*
SMILES	CYP2C9 activ	CYP2C19 act	CYP2C19 inhib	CYP2C9 inh
CCOC(=O)C1CCN(C(=O)Cc2cccs2)CC1	1.1	0.4	58.8*	-7.6
CCOc1ccc(C(O)C(CN2CCOCC2)c2ccccc2)cc1 (stereo not drawn)	1	0.7	29.0	1.3
CN(C)S(=O)(=O)c1cccc(C(=O)NCc2cccs2)c1	0.4	0.5	51.0*	59.5*
Cc1cc(C)n2c(SC/C(O)=C(\C#N)c3nc4ccccc4[nH]3)nnc2n1	0.7	0.8	16.1	30.5
CC(C)(C)OC(=O)N[C@@H](Cc1ccccc1)c1nnc(SCC(=O)O)o1	0.4	1	3.1	56.4*
COc1ccc(Cn2ccc(=O)c(Cc3c(Cl)cccc3Cl)c2C)cc1	1.1	0.2	76.8*	-8.3

Source: PubChem (Sanford-Burnham Center for Chemical Genomics)
